Screening data from PubChem.
Sampled rows, rich in hits. Any-hit rate of the full collection: about 11%.
Luciferase inh: Firefly luciferase inhibition profiling of diverse chemical library using quantitative high-throughput screening; 2.5% of 76,000 active; purified P. pyralis luciferase, luminescence, biochemical; Potency, µM (top dose mostly 115 µM), most hits filed as inhibitors; Luciferin 4-monooxygenase (Photinus pyralis), P08659; also: nearly all actives have a fitted effect of over 65% in size
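Cell-free enzyme assay, 10nM P. pyralis luciferase, luciferin and ATP each at 10uM. Inhibition profiled over a 6-point titration, read as luminescence.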
NIH3T3 tox: Cytotoxic Profiling in NIH 3T3 Cell Line of Diverse Libraries Using Quantitative High-Throughput Screening; NIH 3T3 viability, CellTiter-Glo ATP luminescence, 48-72 h; Potency, µM (highest dose often 96.7 µM), for inactives: at the highest dose activity change, negative = cytotoxicity, most hits filed as inhibitors; 4.3% of 94,000 active; AID 1345082, 2018; also: nearly all actives have a fitted effect of over 55% in size
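Mouse fibroblast NIH 3T3 cells, 400 per well, received compound via pintool and were incubated for 48 or 72 hr prior to CellTiter-Glo ATP luminescence measurement.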
NPR1 antag: Natriuretic polypeptide receptor (hNpr1) antagonism - Primary qHTS; Atrial natriuretic peptide receptor 1 (Homo sapiens), P16066; HEK293 hNpr1 GloSensor cGMP, ANP-stimulated luminescence; Potency, µM (series often up to 46.3 µM), inactives show at the top dose activity change, negative = inhibition, actives largely listed as inhibitors; 1.6% of 76,000 active; calls by dose curve; also: nearly all actives have a fitted effect of over 60% in size
Target sequence (P16066 whole entry, looked up): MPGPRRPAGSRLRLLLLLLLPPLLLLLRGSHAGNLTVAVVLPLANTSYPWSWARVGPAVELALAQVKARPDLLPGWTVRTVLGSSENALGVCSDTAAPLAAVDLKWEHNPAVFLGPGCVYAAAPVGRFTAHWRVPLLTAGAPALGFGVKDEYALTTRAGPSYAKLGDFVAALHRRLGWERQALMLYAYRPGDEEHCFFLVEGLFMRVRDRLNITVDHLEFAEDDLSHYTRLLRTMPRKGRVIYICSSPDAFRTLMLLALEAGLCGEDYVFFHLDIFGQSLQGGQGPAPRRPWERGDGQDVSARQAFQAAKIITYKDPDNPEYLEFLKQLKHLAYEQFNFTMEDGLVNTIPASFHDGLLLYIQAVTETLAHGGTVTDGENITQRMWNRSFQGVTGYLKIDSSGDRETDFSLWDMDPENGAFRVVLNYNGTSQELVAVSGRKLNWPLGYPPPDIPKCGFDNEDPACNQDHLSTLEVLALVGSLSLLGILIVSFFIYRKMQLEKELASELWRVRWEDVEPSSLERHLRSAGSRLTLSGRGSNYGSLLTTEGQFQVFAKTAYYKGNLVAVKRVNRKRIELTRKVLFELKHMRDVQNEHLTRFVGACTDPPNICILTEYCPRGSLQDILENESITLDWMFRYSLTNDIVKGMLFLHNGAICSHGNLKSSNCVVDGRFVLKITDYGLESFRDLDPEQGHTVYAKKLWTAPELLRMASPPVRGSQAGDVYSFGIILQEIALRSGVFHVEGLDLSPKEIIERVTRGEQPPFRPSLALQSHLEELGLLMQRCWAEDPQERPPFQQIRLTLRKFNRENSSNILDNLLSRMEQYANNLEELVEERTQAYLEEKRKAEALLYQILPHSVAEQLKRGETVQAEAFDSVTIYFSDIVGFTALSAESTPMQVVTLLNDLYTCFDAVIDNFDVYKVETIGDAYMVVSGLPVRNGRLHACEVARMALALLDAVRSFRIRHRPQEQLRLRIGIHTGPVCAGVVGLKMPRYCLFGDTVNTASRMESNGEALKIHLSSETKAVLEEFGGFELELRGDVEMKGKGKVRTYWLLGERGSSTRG
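HEK293 cells stably expressing human Npr1 and cGMP GloSensor pGS-40F, loaded 2 h with 2% GloSensor reagent, given compound 30 min at room temperature. Luminescence read before and 20 min after 0.1 nM hNppA.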
HEK293 tox: Cytotoxic Profiling in HEK 293 Cell Line of Diverse Libraries Using Quantitative High-Throughput Screening. HEK 293 viability, ATP luminescence (CellTiter-Glo), 48-72 h. Potency, µM (series often up to 115 µM), inactives show at the top dose activity change, negative = cytotoxicity, hits mostly inhibitors. 6.6% of 94,000 active; also: nearly all actives have a fitted effect of over 60% in size
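Cells seeded first (HEK 293, 250 cells/well), then compound added by pintool. Incubation ran 48 or 72 hr at 37 degree Celsius. CellTiter-Glo was added and luminescence imaged after 10 min at room temperature.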
Starred values were filed as active, the others as inactive; [ ] = dose if it differs, or a comment. Unless noted, calls follow the shape of the dose curve; as a rule, active = well fitted curve in the direction sought with a large enough effect; inconclusive = small, poorly fitted or top-dose-only effect, or another doubt; inactive = no such curve, though single readings can be large; an effect the other way counts as inactive or inconclusive. % is scaled to controls: 0 for no effect and ±100 for the full control effect; potency is read from the fitted curve at half-maximal effect.

Screening CCC(=O)N1CCN(c2nc3c(s2)CC(C(=O)N2CCN(CC)CC2)CC3)CC1 (centres undefined) returned Luciferase inh inactive, NIH3T3 tox -20%, NPR1 antag -2% and HEK293 tox -2%.
Screening O=C(C1CCOCC1)N1CC(Oc2ccc(-c3nc(-c4ccccc4)no3)cc2)C1 returned Luciferase inh inconclusive, NIH3T3 tox -15%, NPR1 antag inconclusive and HEK293 tox inconclusive.
Screening O=C1CC2(CCN(Cc3cccc4ccccc34)CC2)Oc2cc(Cl)ccc21 returned Luciferase inh inactive, NIH3T3 tox inconclusive, NPR1 antag 14% and HEK293 tox inconclusive.
Screening Cc1ccc(C2Cn3cnc(C(=O)N4CCC(C(=O)NCc5cccc(F)c5)CC4)c3CO2)cc1 (centres undefined) returned Luciferase inh 50µM*, NIH3T3 tox -14%, NPR1 antag -6% and HEK293 tox -5%.
Screening CC(C)CNC(=O)c1cn2cc(-c3ccccc3)sc2n1 returned NIH3T3 tox inconclusive and HEK293 tox 71µM*.
`Cc1ccccc1C(=O)N1CCCN(c2ccc3nnc(C)n3n2)CC1` gave NIH3T3 tox -10% and HEK293 tox -2%.
O=[S+]([O-])(Nc1ccccc1)c1ccc2c(c1)OCCN(Cc1ccncc1F)C2 was read as Luciferase inh inactive, NIH3T3 tox inconclusive, NPR1 antag inconclusive and HEK293 tox inconclusive.
For Cc1cccc(-c2cccc(CN3CCC(N[S+](=O)([O-])c4c(C)noc4C)CC3)c2)c1 the results were NIH3T3 tox 32µM* and HEK293 tox 28µM*.
`COc1cccc(-c2ccnc3nc(-c4cccs4)nn23)c1` gave Luciferase inh 16µM*, NIH3T3 tox inconclusive, NPR1 antag -14% and HEK293 tox inconclusive.
For Cn1c(C(=O)N2CCNc3cnc(Nc4cccc(C(F)(F)F)c4)nc3C2)cc2ccccc21 the results were Luciferase inh inactive, NIH3T3 tox 40µM*, NPR1 antag -30% and HEK293 tox 40µM*.
CC1(CNc2ccccc2)COc2ccc(C(=O)NCc3ccc(F)cc3)cc2N1 (centres undefined) was read as Luciferase inh inactive, NIH3T3 tox 45µM*, NPR1 antag -19%[70.6 µM] and HEK293 tox 71µM*.
Cc1noc(C)c1CC(=O)N1C[C@@H](Oc2ccccc2)C[C@@H]1C(=O)N1CCOCC1 was read as Luciferase inh inactive, NIH3T3 tox -12%, NPR1 antag 8% and HEK293 tox -3%.
`Cc1ccc(CNC(=O)N2CCCCCNC(=O)CC2c2ccccc2)cc1` (centres undefined) gave Luciferase inh inactive, NIH3T3 tox -20%, NPR1 antag 1% and HEK293 tox -29%.
Screening Cc1ccccc1C(=O)NC1CCN(CCn2nc3n(c2=O)CCCC3)C1 (centres undefined) returned NIH3T3 tox -10% and HEK293 tox inactive.
Cc1ccc2c(n1)N(C)[C@H](CO)CCN(Cc1ccc(Cl)cc1)C2 was read as Luciferase inh inactive, NIH3T3 tox inconclusive, NPR1 antag -2%[70.6 µM] and HEK293 tox 71µM*.
`COC[C@@H]1CCCN1Cc1cn(Cc2ccccc2)nc1-c1cc2ccccc2o1` gave Luciferase inh 28µM*, NIH3T3 tox inconclusive, NPR1 antag -10% and HEK293 tox inconclusive.
Screening COc1ccc(CN(C(=O)c2ccco2)c2ccc(CC(=O)NCc3ccc(F)cc3)cc2)cc1 returned Luciferase inh inactive, NIH3T3 tox 20µM*, NPR1 antag -17% and HEK293 tox inconclusive.
For COC(=O)CNC(=O)c1nc2cccnc2n(CC(C)C)c1=O the results were NIH3T3 tox -25%[138 µM] and HEK293 tox 0%[172 µM].
Cc1ccc(C(=O)N2CCC3(CC2)NC(=O)N(c2ccccc2)N3)cc1 was read as Luciferase inh inactive, NIH3T3 tox inconclusive, NPR1 antag 6% and HEK293 tox inconclusive.
`O=C1CC2(CCN(C(=O)C3CCN(C(=O)C4CC4)CC3)CC2)Oc2ccccc2N1` gave NIH3T3 tox 0% and HEK293 tox inactive.
For O=C(C[C@@H]1CCNC[C@@H]1Cc1cc(-c2ccccc2)on1)N1CCC(Cc2ccccc2)CC1 the results were Luciferase inh inactive, NIH3T3 tox 28µM*, NPR1 antag 7% and HEK293 tox inconclusive.
Cn1nc(C(=O)NCC(=O)N2CCCCCCNC(=O)CC2c2ccccc2)c2ccccc21 (centres undefined) was read as Luciferase inh inactive, NIH3T3 tox -16%, NPR1 antag -2% and HEK293 tox -13%.
Screening O=C(Cc1cccc(Cl)c1)N1CCN(c2nccc(Nc3ccccc3Cl)n2)CC1 returned NIH3T3 tox 14µM* and HEK293 tox 35µM*.
`O=C(NCc1ccccc1)C1CCc2nnc(-c3cccc(C(F)(F)F)c3)n21` (centres undefined) gave NIH3T3 tox -24% and HEK293 tox -29%.
`CCN1CCN(C(=O)c2ccc3oc(-c4ccnc(Cl)c4)nc3c2)CC1` gave NIH3T3 tox 3%[138 µM] and HEK293 tox -11%[172 µM].
`Cn1ccc2c(C(=O)NCC3CCOCC3)nc(-c3cccc(N4CCOCC4)c3)cc21` gave Luciferase inh inactive, NIH3T3 tox inconclusive, NPR1 antag 0%[70.6 µM] and HEK293 tox inconclusive.
Screening Cc1ccc(NC(=O)Nc2ccccc2)c(=O)n1CC(=O)N1CCN(c2ccccc2)CC1 returned Luciferase inh 11µM*, NIH3T3 tox inactive, NPR1 antag -1% and HEK293 tox inconclusive.
For C=CCCC(=O)N1CCC(=O)N(CCC#N)C[C@H]2COc3cc(OC)ccc3[C@H]21 the results were NIH3T3 tox inconclusive and HEK293 tox -5%.
CCC(CC)C(=O)N1[C@@H](c2ccccc2)[C@@H](C(=O)O)C[C@]12CCCCN(CCOC)C2=O was read as NIH3T3 tox inconclusive and HEK293 tox -15%.
For NCC(=O)N1CCCC(N2CCN(c3cccc(C(F)(F)F)c3)CC2)C1 (centres undefined) the results were Luciferase inh inactive, NIH3T3 tox inconclusive, NPR1 antag -3% and HEK293 tox -8%.
For COc1cccc(C(O)c2nc(C(=O)NCc3ccccc3)c(C)o2)c1 (centres undefined) the results were Luciferase inh inactive, NIH3T3 tox -27%[138 µM], NPR1 antag 4%[70.6 µM] and HEK293 tox inconclusive.
